This excerpt belongs to a sample that is enriched for hits.
IL-1B inflam inh: blocks inflammasome-driven IL-1 beta release. hit rate 4.7% among 360,000. THP-1 LPS/ATP IL-1B secretion, AlphaLISA, 16 h; stronger effect = lower value. activity change, % at 57.5 µM; in the data active = activity change below about -50%; inconclusive = mostly about -30% to -49%
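THP-1 cells pretreated 1 hr with compounds (up to 57.5 uM final), then stimulated with LPS (250 ng/mL final) plus ATP (1.25 mM final); secreted IL-1B measured by AlphaLISA after 16 hr, decreased signal indicating inhibition.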
DT40 TDP1 CPT: growth inhibition of DT40 Tdp1-/-;hTDP1 cells with camptothecin (screen for TDP1 inhibitors); Potency, µM (series often up to 46.2 µM), for inactives: top-dose activity change, negative = growth inhibition, actives largely listed as inhibitors; hit rate 12% among 420,000; AID 686979; chicken DT40 Tdp1-/-;hTDP1 cells + 20 nM CPT, ATP luminescence, 48 h; also: potency is read from the fitted curve at half-maximal effect; nearly all actives have a fitted effect of over 55% in size
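Chicken DT40 Tdp1-/- cells stably complemented with human TDP1 were seeded at 400 cells/well in medium containing 20 nM camptothecin, exposed to pin-transferred compounds, and grown at 37 °C for at least 48 hr. Viability was read as ATP luminescence.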
HT1080NT lethal: kills 2HG-producing HT-1080-NT fibrosarcoma cells; Potency, µM (top dose mostly 46.1 µM), for inactives: top-dose activity, negative = less viability, actives largely listed as cytotoxic; HT-1080-NT fibrosarcoma viability, CellTiter-Glo ATP luminescence, 48 h; hit rate 1.6% among 360,000;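 also: NT is the 2HG producing partner of a matched IDH1 knockdown line; potency is read from the fitted curve at half-maximal effect; 0% = DMSO-treated cells and -100% = media-only wells without cells; nearly all actives have a fitted effect of over 55% in size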
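HT-1080-NT fibrosarcoma cells (2HG-overproducing), 750 cells/well in RPMI with 5% FBS, dosed after 2 h and incubated 48 h at 37C. CellTiter-Glo luminescence normalized to DMSO and no-cell wells; concentration-response curves fitted and classed.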
HT1080 IDH1KD tx: kills HT-1080 cells with IDH1 knockdown | Potency, µM (doses to about 46.1 µM), without a hit: at the top dose activity, negative = toxicity, most hits filed as cytotoxic | hit rate 2% among 360,000 | AID 686971 | HT-1080 IDH1 knockdown viability, ATP luminescence, 48 h;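 also: potency is read from the fitted curve at half-maximal effect; 0% = DMSO wells and -100% = cell-free medium wells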
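Assay cells: HT-1080 with IDH1 knockdown, 750 per well, RPMI/5% FBS. Exposure: 48 h at 37 °C following 2 h pre-incubation. Read: CellTiter-Glo luminescence; fitted concentration-response, curve class assigned.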
DT40 TDP1 no CPT: qHTS for Inhibitors of human tyrosyl-DNA phosphodiesterase 1 (TDP1): qHTS in cells in absence of CPT | hit rate 15% among 420,000 | DT40 Tdp1-/- hTDP1 cells, no CPT, ATP luminescence, 48 h | AID 686978, 2013 | Potency, µM (titrated, usually from 46.2 µM), without a hit: at the highest dose activity change, negative = growth inhibition, actives largely listed as inhibitors; also: potency is read from the fitted curve at half-maximal effect; nearly all actives have a fitted effect of over 55% in size
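No-CPT arm: Tdp1-/-;hTDP1 DT40 cells (400/well) plus compounds, incubated ≥48 hr at 37 °C. Readout CellTiter-Glo luminescence.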
ALOX12 inh: blocks human arachidonate 12S-lipoxygenase. hit rate 1.1% among 580,000. P18054. purified 12hLO, xylenol orange hydroperoxide absorbance. Potency, µM (highest dose often 108 µM), inactives show top-dose activity change, negative = inhibition, hits mostly inhibitors; also: potency is read from the fitted curve at half-maximal effect
Target sequence (P18054 whole entry, looked up): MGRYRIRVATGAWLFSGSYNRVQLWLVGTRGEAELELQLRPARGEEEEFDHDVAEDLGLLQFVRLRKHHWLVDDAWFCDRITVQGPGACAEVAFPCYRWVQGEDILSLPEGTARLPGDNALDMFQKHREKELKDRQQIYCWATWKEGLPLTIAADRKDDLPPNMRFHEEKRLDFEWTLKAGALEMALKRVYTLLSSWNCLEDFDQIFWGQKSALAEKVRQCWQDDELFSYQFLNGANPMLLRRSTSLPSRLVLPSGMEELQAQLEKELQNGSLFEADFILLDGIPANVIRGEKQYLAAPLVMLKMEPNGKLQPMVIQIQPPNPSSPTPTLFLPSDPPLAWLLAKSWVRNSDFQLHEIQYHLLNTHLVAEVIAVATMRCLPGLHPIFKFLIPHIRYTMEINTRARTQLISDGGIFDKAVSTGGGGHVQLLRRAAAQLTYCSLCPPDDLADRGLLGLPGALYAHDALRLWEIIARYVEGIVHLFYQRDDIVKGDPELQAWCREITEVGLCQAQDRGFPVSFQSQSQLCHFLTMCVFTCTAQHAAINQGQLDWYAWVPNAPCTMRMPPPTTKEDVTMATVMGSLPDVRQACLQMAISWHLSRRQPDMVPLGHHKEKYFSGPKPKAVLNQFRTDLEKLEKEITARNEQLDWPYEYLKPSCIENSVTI
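Hydroperoxide product was detected by ferrous iron/xylenol orange as the 573 to 405 nm absorbance ratio. Arachidonic acid at 40 uM (final) was turned over for 30 min at room temperature by 150 nM human 12hLO, pH 7.0 Hepes buffer, after 15 min compound preincubation.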
* hit, by the source's call; u = inconclusive; x = not tested or not shown; [ ] = dose if it differs, or a comment. Unless noted, calls follow the shape of the dose curve; as a rule, active = well fitted curve in the direction sought with a large enough effect; inconclusive = small, poorly fitted or top-dose-only effect, or another doubt; inactive = no such curve, though single readings can be large; an effect the other way counts as inactive or inconclusive. Unless noted, % is scaled to controls: 0 for no effect and ±100 for the full control effect.

SMILES	IL-1B inflam inh	DT40 TDP1 CPT	HT1080NT lethal	HT1080 IDH1KD tx	DT40 TDP1 no CPT	ALOX12 inh
C[C@@H](CN1C2=NC[C@H](C)N2C[C@H]1Cc1ccc(O)cc1)NC(=O)CCC1CCCCC1	-17	12µM*	1%	-13%	13µM*	-5%
CC1(C)Cc2nc3oc4c(=O)n(CC(=O)Nc5ccccc5)cnc4c3cc2CO1	63	-27%	-1%	0%	-18%	2%
CNCCCCOc1ccccc1Cc1ccccc1	x	7.5µM*	x	x	8.4µM*	17%
Cc1cc(N2CCCCC2)n2ncc(-c3ccc(Cl)cc3)c2n1	6	13µM*	-7%	-18%	u	0%
CCOC(=O)CSC1=C(C#N)C(c2ccc3c(c2)OCO3)CC(=O)N1 (stereo unspecified)	-8	u	16µM*	9.2µM*	21µM*	-3%
O=C(Nc1ccc(-n2cncn2)nc1)C1CCCCC1	x	x	x	x	x	-1%
O=C(CCCCCCNC(=O)c1cnc(N(c2ccccc2)c2ccccc2)nc1)NO	x	x	x	x	x	-26%[57.4 µM]
Cc1cccc(-c2onc3ccc(C(=O)/C=C/N(C)C)cc23)c1	-8	u	0%	-6%	18µM*	u
O=C(CN1C(=O)NC2(CCCCCCC2)C1=O)Nc1ccc(Cl)cc1	17	13µM*	u	u	15µM*	-25%
COc1ccccc1CNC(=O)c1cn(C)c(=O)c2cc(OC)c(OC)cc12	21	18µM*	4%	11%	21µM*	0%
Cn1c(=O)c2c(nc(N3CCN(c4ccccc4)CC3)n2CCCc2ccccc2)n(C)c1=O	28	8.2µM*	9%	12%	6.5µM*	41%
C[C@@H]1CN(C(=O)Cn2c3c(c(=O)n2Cc2ccccc2)CCN(Cc2ccccc2)C3)C[C@H](C)O1	x	x	x	x	x	7%
C/C=C/Cn1c(SCc2ccccc2)nc2c1c(=O)[nH]c(=O)n2C	1	21µM*	-16%	-11%	u	0%
CCOC(=O)c1c(NC(=O)CCS(=O)(=O)c2ccccc2)sc2c1CCN(C(C)C)C2	-80*	4.1µM*	10%	11%	4.1µM*	463%
COc1cc(/C=C/C(=O)N2C(=O)c3cccc(N)c3C2=O)cc(OC)c1OC	-20	5.8µM*	-9%	-8%	29µM*	2%
CC1(c2nnc(Cc3ccccc3)o2)CC(c2cccc(F)c2)=NO1 (stereo unspecified)	19	0%	-11%	6%	-3%	-8%
Cc1cc(Br)cc2c(C(=O)Nc3c(C)n(C)n(-c4ccccc4)c3=O)cc(-c3cccs3)nc12	38	23µM*	u	-27%	16µM*	5%
O=C(CN(C(=O)c1ccc(Cl)cc1)C1CCCCC1)Nc1ccc(Cl)c([N+](=O)[O-])c1	u	16µM*	u	u	15µM*	-19%
Cc1ccc2c(c1)c1c(n2CC(O)CNC(C)(C)C)CCCC1 (stereo unspecified)	u	u	-15%	-23%	u	-28%
CCc1cccc(OCC(=O)Nc2cc(S(=O)(=O)N3CCOCC3)ccc2N2CCCC2)c1	-23	u	8%	6%	u	-20%
Cc1cc(-c2ccc(C)c(S(=O)(=O)Nc3c(C)cccc3C)c2)on1	x	x	x	x	x	0%
Cc1cccc(NC(=O)CSc2c3c(nc4ccccc24)CCC3)n1	-6	u	u	u	u	1%
S=c1[nH]nc(-c2cc(-c3ccccc3)n[nH]2)n1/N=C/C=C/c1ccco1	13	-1%	-3%	-7%	u	40µM*
